Pf Dd2 inh = Plasmodium falciparum Dd2 growth inhibition; P. falciparum Dd2 growth, SYBR Green, 72 h; Potency, µM (highest dose often 28.9 µM), usual class: inhibitors; 120,000 tested, 4.3% active; active means well fitted inhibition curve with a large enough effect; further: nearly all actives have a fitted effect of over 65% in size
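Readout: SYBR Green fluorescence, 485 nm excitation, 535 nm emission, after ~16 h lysis at 37C. Before that, Dd2-infected red cells (2.5% hematocrit) grew 72 h with compound, 29 uM top final concentration.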
A number is an active result; n = inactive; [ ] = remark or other dose. Many of the other results were omitted from the sample, so hits are more common in it than they were.

SMILES	Pf Dd2 inh
Cc1ccc(-c2nnc(SCCOc3ccccc3)o2)cc1	n
COc1ccc(C(=O)N2CCC(N3Cc4cnc(C)n4C3=O)CC2)cc1	n
CC(C)c1nc2c(c(-c3ccc(Cl)cc3)n1)CN([S+](=O)([O-])c1cccs1)CC2	n
COc1ccc(-c2nc(C)nc3c2CN(C(=O)c2ccc(F)cc2)CC3)cc1	n
Fc1cccc(CN2CCCC3(CCN(c4cnccn4)C3)C2)c1F (stereo not given)	n
COc1ccc(Nc2c3c(nc4ccccc24)CCC3)cc1Cl	n
Cc1ccc(Nc2c(-c3ccc(N4CCOCC4)cc3)nc3ccc(Cl)cn23)cc1	n
CCN(CC)c1ccc(C2C(C(N)=O)=C(C)Nc3ncnn32)cc1 (stereo not given)	n
COC(=O)[C@H](Cc1ccc(OC)cc1)NC(=O)[C@H]1CN(C(=O)Nc2ccccc2)CCN1C(=O)C1CCCCC1	n
c1ccc2c(c1)CCN2c1nccnc1OC1CCNC1 (stereo not given)	7.9µM
CCC1=C(c2ccc(C)cc2)S(=O)(=O)N=C1N1CCC(C(=O)NCCc2cccc(OC)c2)CC1	7.9µM
COC1CN(c2ccc(C)cc2)C12CCN(C(=O)CC(C)C)CC2 (stereo not given)	n
C=CCCC(CN1CCSCC1)Oc1ccc(C#N)cn1 (stereo not given)	n
CCN(CC)Cc1cnc2c(C(=O)NCCc3cccs3)cnn2c1	n
CCOC(=O)c1c(Nc2cccc(C)c2)nnc(-c2ccccc2)c1-c1ccccc1	n
COC(=O)c1ccc2nc(C[C@@H]3C[C@@H](C(C)C)[C@H](CNC(=O)N4CCOCC4)C=C3C)[nH]c2c1	12.6µM
CC1=Nc2cc(C(=O)NC(C)C)ccc2Sc2ccc(C)cc21	11µM
COc1ccc(CN2CCc3oc(C)c(C(=O)NCc4cccnc4)c3C2)cc1	11µM
Cc1ccc(Cl)cc1N1CCN(CCCNC(=O)c2ccc3nc(N4CCCCC4)sc3c2)CC1	n
Cc1ccc(CNC(=O)c2ccc3c(c2)N(Cc2cccc(Cl)c2)C(=O)CS3)cc1	n
Cc1ccc(C(=O)N2C[C@@H](Oc3ccccc3)C[C@@H]2C(=O)N2CCOCC2)cn1	n
CCCNC(=O)NC[C@@H]1C=C(C)[C@H](Cc2nc3ncccc3[nH]2)C[C@H]1C(C)C	n
COc1ccc(CN2CCc3nc(N4CCOCC4)[nH]c(=O)c3CC2)c(OC)c1OC	n[5.79 µM]
CCOc1ccc2c(c1)c(=O)c(S(=O)(=O)c1ccccc1)cn2CC(=O)Nc1ccccc1OC	11.2µM
O=C(c1ccccc1)N1CCC(C(=O)O)(c2ccccc2)CC1	n
SMILES	Pf Dd2 inh
COc1ccc(-n2nc(C3CCN(Cc4cccnc4)CC3)[nH]c2=O)cc1	n
Cc1cccc(OCc2ccc(-c3nc(C#N)c(N4CCN(c5ccccc5)CC4)o3)o2)c1	10µM
O=C1CCN(Cc2ccccc2OCC(O)CN2CCCCC2)CCN1 (stereo not given)	n
Fc1ccccc1N1CCN(c2ncc3c(n2)CCN(Cc2cc(Br)cs2)C3)CC1	n
O=C1NC2(CCN(Cc3ccccc3)C2)Oc2ccccc21 (stereo not given)	n
O=C(C(=O)N1CCC(c2cc(Cc3ccccc3)[nH]n2)CC1)c1cccnc1	n
CC(C)CC(=O)N1CCC(Oc2nccnc2N(C)C)C1 (stereo not given)	n
Cc1ccc(CN2CCCCCNC(=O)CC2c2ccccc2)o1 (stereo not given)	n
COc1ccc(OCC(=O)N2CCN(C(=O)c3ccc(OC)c(OC)c3)CC2)cc1	n
Cc1ccc(C2Cn3nnc(C(=O)N4CCC(C(=O)NCc5cccs5)CC4)c3CO2)cc1 (stereo not given)	n
O=Cc1ccc(-c2ccc(F)cc2)cc1	n
O=C1CCN(S(=O)(=O)c2ccccc2)CCCN(S(=O)(=O)c2ccc3c(c2)CCC3)CCN1	3.55µM
COc1ccc(OCC(=O)Nc2cc(-c3cccc(Cl)c3)nn2-c2ccccc2)cc1	n
CCN1CCN(c2ncc3c(n2)CCN(Cc2ccc(C)s2)C3)CC1	n
c1ccc(-c2cc(CC3(NCC4CCCCC4)COC3)no2)nc1	n
CCc1nc(-c2c3n(c(=O)n(CC(=O)NCCCc4ccccc4)c2=O)CCCC3)no1	n
O=C(c1cccnc1)N1CC(COc2ccccc2)C2(C1)CN(c1ccccc1)C2 (stereo not given)	n
CCC(=O)Oc1ccc(/C=C(\C#N)c2nc3ccccc3[nH]2)cc1OC	n
COC(=O)c1cccc(-c2nccn2CC(O)c2ccccc2)c1 (stereo not given)	n
CC(=O)c1ccc(N2CCN(S(=O)(=O)c3ccc4[nH]c5c(c4c3)CCCCC5)CC2)cc1	n
CC(C)(C)c1ccc(OCc2nc3ccccc3n2CCOc2ccccc2)cc1	n
O=C([C@@H]1C[C@H](Oc2ccccc2)CN1S(=O)(=O)c1ccccc1)N1CCCC1	n
Cc1ccc(-c2nc(C3CC(=O)OC34CCCC4)n(CC(=O)O)n2)o1 (stereo not given)	n
Cc1cccc(Nc2nc(N)nc(CN3CC[C@@H](N)[C@H](O)C3)n2)c1	n
Cc1noc(-c2cccn3c(CNC(=O)c4ccc5ccccc5n4)nnc23)n1	n
SMILES	Pf Dd2 inh
N#Cc1nc(-c2ccc(COc3ccccc3)o2)oc1N1CCCCC1	n[0.594 µM]
Cn1ncc2c(C(=O)NC3CC3)cc(-c3ccc(F)cc3)nc21	n
COc1cccc(CN2CCCC3(COc4ccccc4C(=O)N3)C2)c1 (stereo not given)	11µM
Cc1cc(NC(=O)Nc2nnc(N(C)C3CCCCC3)s2)ccc1Br	n[5.79 µM]
O=C(CCC1CCCC1)NCCC1CCN(C(=O)Nc2cc(F)ccc2F)CC1	n
O=[S+]1([O-])NCC2(CCN(Cc3ccccc3C(F)(F)F)CC2)Nc2ccccc21	12.6µM
Cc1ncc(C(=O)NCc2ccc3[nH]c(-c4ccccc4F)c(C)c3c2)c(C)n1	n
COCCOC1CCOC2(CCN(C(=O)c3cc(-c4ccc(F)cc4)n[nH]3)CC2)C1 (stereo not given)	11.2µM
CN1CCN(c2nc3c(c(=O)[nH]2)CCN(Cc2ccccc2Cl)CC3)CC1	n[5.79 µM]
CN(C)c1cccc(C(=O)Nc2cccc(-c3nnc4n3CCCC4)c2)c1	4.5µM
CCc1nncn1C1CCN(S(=O)(=O)c2ccc(C)c(C)c2)CC1	n
COc1ccc(C(=O)NC2CCN(c3cc(-c4cccs4)[nH]n3)CC2)cc1	n
COC(=O)c1ccc2c(c1)nc1n2[C@@H](CNC(=O)C2CC2)COC1	n
COc1cc2c(cc1OC)C(COc1cc(C)cc(C)c1)N(C(=O)COc1ccccc1)CC2 (stereo not given)	5µM
NC(=O)[C@@H](Cc1c[nH]c2ccccc12)NC(=O)[C@@]1(O)C[C@@H](O)[C@H](O)[C@@H](NC(=O)NC2CCCCC2)C1	n
CNC(=O)CCn1ncc2cc(OC3CCc4cccc(-c5c(C)noc5C)c43)ccc21 (stereo not given)	n
Cc1ccc(C(=O)N2CCC3(CCCN(C4CCOCC4)C3=O)C2)cc1F (stereo not given)	n

Compound activity as filed in PubChem BioAssay.
